# Results: PubChem BioAssay
# Calls of active or inactive are those of the source. Unless noted, no rule for the calls is given here.
# Columns and labels:
# [1] = HepG2 liver cancer cell viability effects, profiling panel, resazurin fluorescence, 24 h, PK04 Diversity Set (AID 1172); settings: higher = more signal
# [2] = basal S. cerevisiae growth modulation, no modifier, primary screen, OD600, strain BY4716, 24 h, basal condition (AID 1173); settings: OD600, 24 h, higher = more signal, called active from +8 up or from −8 down
# [3] = MM1S myeloma cell viability, profiling panel, resazurin fluorescence, basal, 24 h, PK04 Diversity Set (AID 1174); settings: higher = more signal, called active from +8 up or from −8 down;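 also: MM1S multiple myeloma cell line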
# [4] = target: Dihydroorotate dehydrogenase (quinone), mitochondrial (Plasmodium falciparum (isolate 3D7)) (UniProt Q08210); assay: PfDHODH enzyme inhibitors, primary screen, biochemical, C-terminal His tag, absorbance 600 nm (AID 1175); settings: DCIP absorbance 600 nm, higher = more signal, called active from +8 up or from −8 down;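 also: recombinant parasite enzyme with a five histidine tag at its C terminus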
# [5] = P. aeruginosa biofilm formation inhibitors, primary screen, strain PAO1, LB-PBS medium, absorbance 600 nm (AID 1176); settings: P. aeruginosa PAO1 growth/biofilm, A600, 12 h; higher = more signal
# [6] = S. cerevisiae RM11-1a growth modifiers, primary screen, strain RM11-1a, OD600, basal, 24 h (AID 1177); settings: OD600, 24 h, higher = more signal, called active from +8 up or from −8 down;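 also: cultures grown under basal conditions with no added stressor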
# [7] = E. coli acrAB mutant growth effects, primary screen, E. coli filamentation inducers, strain DRC39, OD650, 24 h (AID 1178); settings: higher = more signal, called active from +8 up or from −8 down;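 also: growth measured as culture turbidity by optical density at 650 nm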
# [8] = E. coli acrAB mutant growth effects, primary screen, E. coli filamentation inducers, strain DRC39, OD650, 48 h (AID 1179);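 also: screen aims at cell division blockers that make cells filament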; settings: E. coli DRC39 delta-acrAB growth, higher = more signal, called active from +8 up or from −8 down
# [9] = RPMI8226 myeloma cell viability, profiling panel, resazurin fluorescence, basal, 24 h, PK04 Diversity Set (AID 1180); settings: higher = more signal;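 also: RPMI8826 multiple myeloma cell line at 5000 cells per well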
# [10] = target: E3 ubiquitin-protein ligase XIAP (Homo sapiens) (UniProt P98170); assay: XIAP binders, primary screen, biophysical, small-molecule microarray, fluorescence 635 nm (AID 1181); settings: small-molecule microarray binding, higher = more signal;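 also: score merges 667 nm emission and signal to noise over triplicate slides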
# [11] = test system: XIP peptide (Xip251-270) binding; assay: small-molecule binders of XIP peptide, primary screen, biochemical, small-molecule microarray, fluorescence 635/667 nm, 0.1 µg/mL protein (AID 1182); settings: fluorescent protein binding, 635 nm, higher = more signal, called active from +8 up or from −8 down
# XIP peptide (Xip251-270) = assay: small-molecule binders of XIP peptide, primary screen, biochemical, small-molecule microarray, fluorescence 635/667 nm, 0.5 µg/mL protein (AID 1183); settings: small-molecule microarray binding, fluorescence 635 nm; higher = more signal
# [12] = Plasmodium falciparum growth inhibition, primary screen, strain 3D7, DAPI fluorescence, 100 nL (AID 1184);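 also: parasites grown inside human red blood cells in medium with human serum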; settings: P. falciparum 3D7 growth, 3 d, higher = more signal
# [13] = target: Homeobox protein Hox-A13 (Mus musculus) (UniProt Q62424); assay: inhibitors of HoxA13-DNA binding, primary screen, biochemical, fluorescence polarization, labeled oligonucleotide (AID 1185); settings: 15 min, higher = more signal, called active from +8 up or from −8 down
# [14] = inhibitors of hydroxyurea-induced Chk1 phosphorylation, primary screen, imaging, HeLa, phospho-Chk1 antibody, percent positive cells (AID 1186); settings: hydroxyurea-induced phospho-Chk1 immunofluorescence imaging, higher = more signal
# [15] = inhibitors of hydroxyurea-induced Chk1 phosphorylation, primary screen, imaging, HeLa, phospho-Chk1 nuclear intensity (AID 1187); settings: hydroxyurea-induced phospho-Chk1 immunofluorescence imaging, higher = more signal
# Chain of Dihydroorotate dehydrogenase (quinone), mitochondrial (Plasmodium falciparum (isolate 3D7)) (Q08210 whole entry, looked up): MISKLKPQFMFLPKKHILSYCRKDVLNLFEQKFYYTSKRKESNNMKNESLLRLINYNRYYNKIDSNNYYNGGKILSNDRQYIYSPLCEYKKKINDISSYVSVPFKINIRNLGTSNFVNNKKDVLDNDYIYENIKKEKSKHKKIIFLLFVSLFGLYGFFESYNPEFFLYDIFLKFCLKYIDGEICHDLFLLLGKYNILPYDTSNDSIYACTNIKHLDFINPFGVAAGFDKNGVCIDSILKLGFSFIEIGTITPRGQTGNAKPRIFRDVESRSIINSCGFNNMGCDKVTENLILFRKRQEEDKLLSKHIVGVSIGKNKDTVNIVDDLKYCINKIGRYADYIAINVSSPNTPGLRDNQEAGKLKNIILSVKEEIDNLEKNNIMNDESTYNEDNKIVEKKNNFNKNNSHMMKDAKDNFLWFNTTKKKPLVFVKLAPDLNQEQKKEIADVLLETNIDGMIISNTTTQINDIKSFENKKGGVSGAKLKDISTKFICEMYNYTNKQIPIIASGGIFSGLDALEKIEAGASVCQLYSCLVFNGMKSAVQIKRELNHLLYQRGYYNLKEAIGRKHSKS
# Chain of E3 ubiquitin-protein ligase XIAP (Homo sapiens) (P98170 whole entry, looked up): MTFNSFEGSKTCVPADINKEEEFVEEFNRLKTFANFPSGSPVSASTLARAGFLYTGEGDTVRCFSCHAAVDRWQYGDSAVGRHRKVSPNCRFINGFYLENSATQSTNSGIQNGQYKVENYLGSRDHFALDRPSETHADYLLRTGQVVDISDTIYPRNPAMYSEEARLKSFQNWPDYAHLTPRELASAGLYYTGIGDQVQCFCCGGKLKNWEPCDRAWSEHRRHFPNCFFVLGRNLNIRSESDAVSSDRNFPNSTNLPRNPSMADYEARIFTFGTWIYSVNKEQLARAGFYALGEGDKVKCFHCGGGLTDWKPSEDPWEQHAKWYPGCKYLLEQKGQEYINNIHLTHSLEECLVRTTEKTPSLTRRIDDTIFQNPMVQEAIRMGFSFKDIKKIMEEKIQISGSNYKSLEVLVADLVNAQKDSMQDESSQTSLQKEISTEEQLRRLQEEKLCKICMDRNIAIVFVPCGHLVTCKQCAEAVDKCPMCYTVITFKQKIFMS
# Chain of Homeobox protein Hox-A13 (Mus musculus) (Q62424 whole entry, looked up): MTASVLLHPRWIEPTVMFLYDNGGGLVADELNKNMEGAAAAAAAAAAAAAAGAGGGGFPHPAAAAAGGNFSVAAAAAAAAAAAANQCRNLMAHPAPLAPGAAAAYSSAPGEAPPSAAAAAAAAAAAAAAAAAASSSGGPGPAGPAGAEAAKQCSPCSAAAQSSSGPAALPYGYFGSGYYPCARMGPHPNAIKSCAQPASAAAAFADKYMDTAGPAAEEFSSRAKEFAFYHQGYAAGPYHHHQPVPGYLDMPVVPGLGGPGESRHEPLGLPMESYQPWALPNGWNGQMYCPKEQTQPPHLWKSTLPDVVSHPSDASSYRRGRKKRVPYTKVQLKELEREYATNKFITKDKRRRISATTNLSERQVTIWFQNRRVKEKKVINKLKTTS
Compound,z-score [1],z-score [2],z-score [3],composite z-score [4],z-score [5],z-score [6],z-score [7],z-score [8],z-score [9],composite z-score [10],composite z-score [11],composite z-score (XIP peptide (Xip251-270)),z-score [12],z-score [13],z-score [14],z-score [15]
[N-]=[N+]=NCc1ccccc1[C@@H]1OC(c2ccc(OCCCO)cc2)=N[C@]1(Cc1ccccc1N=[N+]=[N-])C(=O)NCC(O)CO (some centres undefined),-0.897,-0.815 (inactive),-0.954 (inactive),-0.728 (inactive),0.507 (inactive),0.628 (inactive),-0.0582 (inactive),0.625 (inactive),-1.47,0.243,1.45 (inactive),0.5,-2.31,-2.19 (inactive),-0.168 (inactive),0.0749 (inactive)
CC(C)(C)OC(=O)CC[C@]1(C(=O)NCC(O)CO)N=C(c2ccc(OCCCO)cc2)O[C@H]1c1ccccc1N=[N+]=[N-] (some centres undefined),-0.108,-0.66 (inactive),-1.58 (inactive),-0.955 (inactive),0.948 (inactive),-0.134 (inactive),-0.0029 (inactive),0.0611 (inactive),-0.288,-0.0018,3.52 (inactive),0.811,-1.45,-4.51 (inactive),0.0505 (inactive),0.259 (inactive)
COc1ccc(C(=O)Nc2cccc(CN3C(=O)[C@@]4(O[C@@H](CC(=O)N5CCC[C@H]5CO)[C@H]([Si](C)(C)c5ccc(OC)cc5)[C@H]4C)c4ccccc43)c2)cc1,-0.429,-0.0739 (inactive),-1.17 (inactive),-5.69 (inactive),1.03 (inactive),0.844 (inactive),0.603 (inactive),0.274 (inactive),-1.25,0.147,0.802 (inactive),0.639,-2.16,-2.8 (inactive),-0.142 (inactive),0.071 (inactive)
C[C@@H]1NC(=O)C([C@@H](C)OCc2ccccc2)NC(=O)[C@@]23C(=O)N[C@@H](Cc4ccccc4)C2[C@H](C)[C@@]2(C)O[C@H]2C3/C=C/C/C=C\CNC1=O (some centres undefined),-0.847,-0.399 (inactive),0.026 (inactive),-0.0288 (inactive),0.625 (inactive),0.533 (inactive),-0.602 (inactive),-0.426 (inactive),-0.104,-0.291,-0.501 (inactive),-0.458,0.0074,-7.4 (inactive),-0.0202 (inactive),-0.0344 (inactive)
COCCOC(=O)N1C(=O)[C@@]2(c3cc(C#CCC(C(=O)OC)C(=O)OC)ccc31)[C@H](c1ccc(O)cc1)N1[C@H](c3ccccc3)[C@H](c3ccccc3)OC(=O)[C@H]1[C@@H]2C(=O)Nc1nc2ccccc2s1,0.623,-0.146 (inactive),-1.05 (inactive),-1 (inactive),0.321 (inactive),0.559 (inactive),-0.709 (inactive),-0.961 (inactive),-0.157,-0.138,1.49 (inactive),0.853,-1.43,-2.2 (inactive),0.03 (inactive),0.0087 (inactive)
C=CCNC(=O)[C@H]1[C@@H]2C(=O)O[C@@H](c3ccccc3)[C@@H](c3ccccc3)N2[C@@H](c2ccc(OCCO)cc2)[C@]12C(=O)Nc1ccc(C#CC3(O)CCCCCC3)cc12,-0.311,0.868 (inactive),-0.823 (inactive),-0.0685 (inactive),0.898 (inactive),2.62 (inactive),0.352 (inactive),0.988 (inactive),-0.987,-0.224,0.38 (inactive),0.821,-2.09,-1.83 (inactive),0.541 (inactive),1.15 (inactive)
O=C1[C@@H]2[C@@H](CC(COc3ccccc3)=C([C@H](O)CCc3ccccc3)[C@@H]2CO)C(=O)N1Cc1ccccc1,-1.38,-0.0733 (inactive),-0.577 (inactive),-2.37 (inactive),0.258 (inactive),1.47 (inactive),0.372 (inactive),0.203 (inactive),-0.664,0.15,-0.268 (inactive),0.73,-0.0811,-6.92 (inactive),-0.556 (inactive),-0.945 (inactive)
CCCC=C(CCC)[C@@H](NC(=O)c1ccc(C(F)(F)F)cc1)c1ccc(C(F)(F)F)cc1,0.706,2.01 (inactive),0.126 (inactive),0.256 (inactive),0.219 (inactive),2.66 (inactive),-0.101 (inactive),0.0205 (inactive),-1.9,1.11,0.237 (inactive),0.541,-0.702,-3.88 (inactive),-0.136 (inactive),-0.377 (inactive)
C=C(COC)/C(=C/C[C@@H](OC(C)=O)c1ccccc1OCCO)c1cnc2ccccc2c1,-1.15,-2.19 (inactive),-0.975 (inactive),-7.89 (inactive),-0.104 (inactive),0.315 (inactive),-1.17 (inactive),-0.828 (inactive),-0.3,0.0739,0.534 (inactive),0.69,-2.92,-5.76 (inactive),-0.5 (inactive),-0.376 (inactive)
